Measured values as given in PubChem BioAssay AID1159580 (chemical genetic matrix, 2015).
Where “and” joins values, the source holds several entries; their conditions need not be identical. Identical values can stand only once. Out of some 5,500 compounds screened, about 2,000 (36%) were called active. Another 18% or so got no clear call; they are omitted. Cut-off read from the data, not from the text of the source: active = normalized growth mostly below about 0.91 (no sharp cut-off); inconclusive = no clear call, values can overlap the other calls; inactive = mostly above about 0.92. Some of the results follow.

Experiment: chemical genetic growth profiling, strain panel (AID 1159580);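 note: tested at 20 µM; growth read once vehicle control cultures reached saturation at 30 °C; 1 = growth at the plate median or of vehicle wells; lower values mean less growth of the strain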
Details: S. cerevisiae deletion strains, growth OD

Measured: normalized growth

c1ccc2[nH]c(-c3cscn3)nc2c1
active: locus YDR195W, strain ref2 1.15 [resistant] | locus YEL003W, strain gim4, hits give low values 0.132 | locus YER155C, strain BEM2 (second series), hits give low values 0.833
inactive: locus YAL021C, strain ccr4, hits give low values 0.964 | locus YAL026C, strain drs2, hits give low values 0.956 | locus YAL030W, strain snc1, hits give low values 1.01 | locus YBL061C, strain skt5, hits give low values 1.01 | locus YBR009C, strain hhf1, hits give low values 0.965 | locus YBR021W, strain FUR4, hits give low values 0.946 | locus YBR023C, strain chs3, hits give low values 0.993 | locus YBR171W, strain sec66, hits give low values 1 | locus YBR229C, strain ROT2, hits give low values 0.991 | locus YBR231C, strain swc5, hits give low values 0.958 | locus YBR279W, strain paf1, hits give low values 1.01 | locus YCL011C, strain gbp2, hits give low values 0.982 | locus YCL016C, strain dcc1, hits give low values 0.95 | locus YCL029C, strain bik1, hits give low values 0.945 | locus YCL061C, strain MRC1, hits give low values 0.991 | locus YCL069W, strain vba3, hits give low values 0.996 | locus YCR088W, strain abp1, hits give low values 1.01 | locus YDL005C, strain med2, hits give low values 1.02 | locus YDL035C, strain GPR1, hits give low values 0.996 | locus YDL040C, strain nat1, hits give low values 1.01 | locus YDL074C, strain BRE1, hits give low values 0.94 | locus YDL101C, strain DUN1, hits give low values 1.01 | locus YDL134C, strain PPH21, hits give low values 0.998 | locus YDL185W, strain tfp1, hits give low values 1.01 | locus YDL192W, strain arf1, hits give low values 1.01 | locus YDR069C, strain doa4, hits give low values 0.988 | locus YDR101C, strain arx1, hits give low values 0.945 | locus YDR137W, strain rgp1, hits give low values 0.91 | locus YDR159W, strain sac3, hits give low values 0.965 | locus YDR162C, strain NBP2, hits give low values 1.01 | locus YDR297W, strain sur2, hits give low values 1.03 | locus YDR318W, strain mcm21, hits give low values 0.998 | locus YDR334W, strain swr1, hits give low values 0.998 | locus YDR335W, strain msn5, hits give low values 1.02 | locus YDR388W, hits give low values 1.01 | locus YDR392W, strain spt3, hits give low values 0.867 | locus YDR502C, strain sam2, hits give low values 0.971 | locus YEL037C, strain rad23, hits give low values 0.991 | locus YEL061C, strain CIN8 (second series), hits give low values 1 | locus YEL061C, strain CIN8, hits give low values 0.987 | locus YER015W, strain faa2, hits give low values 0.997 | locus YER016W, strain bim1, hits give low values 0.995 | locus YER110C, hits give low values 1.02 | locus YER111C, strain swi4, hits give low values 1.01 | locus YER155C, strain BEM2, hits give low values 0.991 | locus YER167W, strain BCK2, hits give low values 0.997 | locus YFR010W, strain ubp6, hits give low values 0.986 | locus YGL078C, strain dbp3, hits give low values 1.01 | locus YGL086W, strain mad1, hits give low values 0.959 | locus YGL167C, strain pmr1, hits give low values 1.02 | locus YGL173C, strain kem1, hits give low values 1.01 | locus YGL227W, strain vid30, hits give low values 1.02 | locus YGL240W, strain doc1, hits give low values 0.957 | locus YGL248W, strain PDE1, hits give low values 0.992 | locus YGL253W, strain hxk2, hits give low values 0.998 | locus YGR135W, strain pre9, hits give low values 1.04 | locus YGR252W, strain gcn5, hits give low values 0.962 | locus YHR013C, strain ard1, hits give low values 0.922 | locus YHR027C, strain rpn1, hits give low values 1.01 | locus YHR030C, strain SLT2, hits give low values 0.992 and 0.96 | locus YHR079C, strain IRE1 (second series), hits give low values 1 | locus YHR079C, strain IRE1, hits give low values 0.963 | locus YHR094C, strain hxt1, hits give low values 1.01 | locus YHR129C, strain ARP1, hits give low values 0.993 | locus YHR142W, strain chs7, hits give low values 1 | locus YHR200W, strain rpn10, hits give low values 1 | locus YIL066C, strain RNR3, hits give low values 0.954 | locus YIL073C, strain SPO22, hits give low values 1.06 | locus YIL125W, strain kgd1, hits give low values 1 | locus YIR030C, strain dcg1, hits give low values 0.994 | locus YJL092W, strain hpr5, hits give low values 0.997 | locus YJL095W, strain BCK1 (second series), hits give low values 1.02 | locus YJL095W, strain BCK1, hits give low values 0.997 and 0.958 | locus YJL115W, strain asf1, hits give low values 1 | locus YJL129C, strain trk1, hits give low values 1.02 | locus YJL134W, strain LCB3, hits give low values 1 | locus YJL154C, strain vps35, hits give low values 1.01 | locus YJL164C, strain tpk1, hits give low values 0.966 | locus YJL166W, strain qcr8, hits give low values 1 | locus YJL168C, strain set2, hits give low values 1.01 | locus YJL187C, strain SWE1 (second series), hits give low values 0.974 | locus YJR043C, strain POL32, hits give low values 0.964 | locus YJR066W, strain TOR1, hits give low values 0.917 | locus YJR075W, strain HOC1, hits give low values 0.979 | locus YKL009W, strain mrt4, hits give low values 1.02
